# Screening data (PubChem)
# eIF4H inh – inhibitors of RNA binding by human eIF4H | AID 2012 | inhibition, % at 35 µM | Q15056 | 0.94% of 290,000 active | eIF4H fluorescence polarization binding assay;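 also: calls also rest on retests at 20 µM and on dose response follow-up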
# PABP polyA inh – blocks human PABP binding to poly(A) RNA; AID 2014; fluorescence polarization; calls only at 35 µM; 1% of 290,000 active; P11940;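 also: calls also rest on retests at 20 µM and on dose response follow-up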
# EBV gp42 block – blocks Epstein-Barr virus glycoprotein 42 binding. Q1HVG2. Fluorescence polarization binding assay, mP read-out. inhibition, % (tested at 21.74 µM). 0.42% of 220,000 active; in the data active = inhibition above about 50%
# eIF4E 4G PPI – blocks eIF4E binding to eIF4G; P63073+Q04637; TR-FRET eIF4E-eIF4GI(517-606) binding, 2 h; inhibition, % at 21.7 µM; 0.37% of 220,000 active;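 active = inhibition above about 30%, limit read from the data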;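 also: 0% = full FRET control wells and 100% = background wells lacking eIF4GI fragment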
# Target sequence (P63073 whole entry, looked up, the tested form may be a part): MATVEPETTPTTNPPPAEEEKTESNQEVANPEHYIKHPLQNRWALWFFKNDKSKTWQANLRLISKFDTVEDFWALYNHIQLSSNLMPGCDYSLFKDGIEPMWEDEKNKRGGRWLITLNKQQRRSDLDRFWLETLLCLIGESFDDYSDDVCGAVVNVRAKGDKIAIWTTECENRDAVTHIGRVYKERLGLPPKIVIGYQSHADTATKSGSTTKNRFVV
# Target sequence (Q04637 whole entry, looked up, the tested form may be a part): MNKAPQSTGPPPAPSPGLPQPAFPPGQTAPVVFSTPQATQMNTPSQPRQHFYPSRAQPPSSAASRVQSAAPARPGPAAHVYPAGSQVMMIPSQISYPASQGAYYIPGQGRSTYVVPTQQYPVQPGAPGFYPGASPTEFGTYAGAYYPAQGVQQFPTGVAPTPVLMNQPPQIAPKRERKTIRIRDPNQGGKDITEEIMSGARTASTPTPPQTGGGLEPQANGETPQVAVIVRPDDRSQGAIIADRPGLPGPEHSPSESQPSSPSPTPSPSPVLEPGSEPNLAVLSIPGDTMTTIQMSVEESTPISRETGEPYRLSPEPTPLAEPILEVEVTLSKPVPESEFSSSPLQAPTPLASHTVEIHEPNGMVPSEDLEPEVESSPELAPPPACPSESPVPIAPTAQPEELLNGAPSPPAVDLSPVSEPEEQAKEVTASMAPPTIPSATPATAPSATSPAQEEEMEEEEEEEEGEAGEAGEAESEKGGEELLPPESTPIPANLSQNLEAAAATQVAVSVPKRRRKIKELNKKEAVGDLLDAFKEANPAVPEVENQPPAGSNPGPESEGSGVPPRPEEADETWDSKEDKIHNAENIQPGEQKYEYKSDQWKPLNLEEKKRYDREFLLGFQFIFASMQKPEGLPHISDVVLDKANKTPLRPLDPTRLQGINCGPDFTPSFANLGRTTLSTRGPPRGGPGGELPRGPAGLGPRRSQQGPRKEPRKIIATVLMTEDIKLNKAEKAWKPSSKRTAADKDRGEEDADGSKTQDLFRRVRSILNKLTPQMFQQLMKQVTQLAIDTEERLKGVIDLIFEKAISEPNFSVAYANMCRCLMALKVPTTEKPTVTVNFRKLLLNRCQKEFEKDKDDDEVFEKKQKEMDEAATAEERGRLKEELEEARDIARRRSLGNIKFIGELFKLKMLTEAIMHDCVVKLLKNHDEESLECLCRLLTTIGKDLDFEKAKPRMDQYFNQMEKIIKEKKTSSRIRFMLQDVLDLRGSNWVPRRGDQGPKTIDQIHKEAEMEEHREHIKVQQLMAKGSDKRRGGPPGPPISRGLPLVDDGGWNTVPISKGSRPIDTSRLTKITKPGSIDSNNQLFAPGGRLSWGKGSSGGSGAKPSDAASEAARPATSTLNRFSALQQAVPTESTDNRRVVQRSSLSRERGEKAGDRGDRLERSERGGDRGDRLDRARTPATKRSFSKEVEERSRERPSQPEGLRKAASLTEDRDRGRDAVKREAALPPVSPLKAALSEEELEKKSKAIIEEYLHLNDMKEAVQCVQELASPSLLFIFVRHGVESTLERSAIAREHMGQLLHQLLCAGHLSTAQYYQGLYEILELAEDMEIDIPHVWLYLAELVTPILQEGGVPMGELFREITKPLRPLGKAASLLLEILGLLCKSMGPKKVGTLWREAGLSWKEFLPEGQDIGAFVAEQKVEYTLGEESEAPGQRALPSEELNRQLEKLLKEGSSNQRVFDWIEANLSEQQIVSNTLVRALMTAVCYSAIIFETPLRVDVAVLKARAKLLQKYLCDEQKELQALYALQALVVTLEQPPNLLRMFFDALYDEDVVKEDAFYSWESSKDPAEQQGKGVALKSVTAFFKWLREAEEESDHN
# PABP1 MLLE inh – inhibitors of microRNA-mediated deadenylation, human PABP1 MLLE binding; P11940; GST-MLLE / FITC-PAM2 fluorescence polarization; inhibition, % at 20 µM; 0.36% of 360,000 active; in the data active = inhibition above about 35%, passing the limit was not always enough;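 also: plate controls were DMSO wells with GST-MLLE for no effect and wells lacking GST-MLLE protein for full effect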
# An asterisk follows results filed as active; i = inactive; ? = inconclusive; nt = no result shown; + = active, no number; [ ] = remark or other dose. Rows were chosen to be rich in hits. Some 1.7% of all compounds tested hit in one or more screens of this group. Unless noted, no rule for the calls is given here.
SMILES,eIF4H inh,PABP polyA inh,EBV gp42 block,eIF4E 4G PPI,PABP1 MLLE inh
Nc1ccccc1SC1CC(=O)N(Cc2ccccc2)C1=O (configuration not stated),+,+,-10.5,-1.6,28.2
CCOC(=O)c1ccc(N2C(=O)C3CC=CCC3C2=O)cc1 (configuration not stated),-1.4,i,0.8,-7.5,2.8
Nc1nc(Cl)nc2c1ncn2C1OCC(O)C(O)C1O (configuration not stated),nt,nt,nt,nt,-10.6
CCNc1nc2c(cnn2C)c(=O)[nH]1,nt,nt,nt,nt,-6.7
CC(=O)Nc1cccc(Oc2nc(NC(C)C)nc3cc(-c4ccccc4)sc23)c1,nt,nt,nt,nt,-0.3
CNC(=O)COC(=O)c1c2c(nc3ccccc13)CCC2,66.1*,i,5.0,14.2,-18.6
CCC(CC)C(=O)Nc1cc([N+](=O)[O-])ccc1Cl,-2.6,+,-4.8,3.4,1.9
CCOC(=O)C1=NOC(CNC(=O)c2ccccc2Cl)C1 (configuration not stated),3.3,i,-38.5,-3.4,-1.4
C=CCn1c(-c2cccc(OC)c2)n[nH]c1=S,2.5*,+,-11.3,1.7,-20.2
O=C(O)CCC(=O)Nc1ccc(N2CCCCC2)c(C(=O)O)c1,-2.6,i,-17.8,6.0,3.0
CC(=O)Nc1ccc(S(=O)(=O)NCCSc2ccccn2)cc1,60.0*,+,-37.8,47.0*[fluorescence artefact?],-73.0
CCOC(=O)c1c(C)nsc1NC(=O)C1(C)CCN1C(=O)CC (configuration not stated),nt,nt,nt,nt,-2.5
CN(CC(=O)Nc1ccc(S(=O)(=O)N2CCCC2)cc1)CC(=O)Nc1cccc(F)c1,7.2,i,-16.1,0.3,6.0
COC(=O)C1=C(C(=O)OC)[C@@H]2N(Cc3ccccc3)c3ccccc3[C@@]23C[C@@H](C(=O)OC)N=C3N1,8.1,i,4.0,0.4,9.9
CC(C)n1c(SCC(=O)Nc2nncs2)nnc1-c1ccco1,72.4*,+,nt,nt,nt
CC(C)C[C@H](N)c1cn([C@@H](CCCCN)C(=O)N2CCNCC2)nn1,16.0,+,-12.0,1.5,10.2
N#CC1=C(N)n2c(s/c(=C\c3ccco3)c2=O)=C(C#N)C1c1ccco1 (configuration not stated),98.9*,+,-3.3,-4.9,-45.7
O=C(O)c1cccc(-c2ccc(/C=C3/SC(=Nc4ccccc4)N(Cc4cccnc4)C3=O)o2)c1,63.6*,+,nt,nt,-10.5
Cc1nc2ncccn2c1-c1csc(Nc2ccccc2)n1,-2.1,i,3.8,2.4,31.7
C#CCOCCOCCOCCNc1nc(N2CCN(C(=O)[C@H]([C@@H](C)CC)n3cc([C@@H](N)CC(C)C)nn3)CC2)nc(N2CCN(C(=O)[C@H](CCCCN)n3cc([C@@H](N)C(C)CC)nn3)CC2)n1 (some centres not stated),34.8,i,-2.7,5.4,4.9
CCN(c1ccc(N=Cc2c(O)n(Cc3ccc(OC)cc3)c(=O)c3ccccc23)cc1)C(C)C,?,i,+,3.6,i
CCOC(=O)C1=NOC(COc2ccccc2C=O)C1 (configuration not stated),6.7*,+,-10.1,2.1,16.9
N#Cc1ccc(CSc2nnc(NC(=O)c3ccc4ncsc4c3)s2)cc1,-2.8,i,-27.4,74.5*,-7.0
COc1ccc(N=C2S/C(=C\c3ccc(N4CCOCC4)o3)C(=O)N2CCc2c[nH]c3ccccc23)cc1,6.7,i,14.5,1.8,67.9
COc1cc(NC(C)CCCNC(C)C)c2ncccc2c1OC (configuration not stated),nt,nt,nt,nt,43.8*
SMILES,eIF4H inh,PABP polyA inh,EBV gp42 block,eIF4E 4G PPI,PABP1 MLLE inh
C/C=C/c1ccc(OCCCNCC(C)O)c(OC)c1 (configuration not stated),-3.0,i,-5.5,-12.9,11.6
c1cnc2ccc3ncccc3c2c1,10.9,i,1.2,-1.4,-12.6
Cc1cc(C)nc(SCC(=O)Nc2ccccc2[N+](=O)[O-])n1,-4.9,i,-16.1,9.5,-1.6
CNC(=O)c1[nH]cnc1C(=O)N[C@@H](Cc1ccccc1)C(=O)OC(C)(C)C,93.4*,+,-6.0,3.4,5.4
COc1cc(C2C(C#N)=C(N)OC3=C2C(=O)CC(C)(C)C3)c([N+](=O)[O-])cc1OC (configuration not stated),?,?,86.1*,6.9,77.6
O=C1c2ccccc2S(=O)(=O)N1CC(O)Cn1ccc2ccccc21 (configuration not stated),88.4*,+,-3.7,-5.9,79.0
COc1cccc(NC(=O)CSC(N)=O)c1,5.1,i,-21.3,1.6,37.7*
C#CCSC1=C(C#N)C(c2cccs2)C(C(=O)OCC)=C(C)N1 (configuration not stated),62.7*,+,-13.2,-7.6,8.3
O=C1OCC2=C1C(c1ccccc1)CC(=O)N2c1ccc(F)cc1 (configuration not stated),5.0,i,-4.0,-0.2,2.1
Cc1cc2cc(CNC(=O)c3ccc(S(=O)(=O)N4CCOCC4)cc3)ccc2n1C,18.2,i,5.6,1.7,46.8*
CC(C)(C)c1ccc(NC(=O)c2ccsc2)cc1,4.4,i,-11.9,-0.7,2.1
Cn1c(O)c(C2=c3ccccc3=NC2=O)sc1=Nc1ccc(Cl)cc1,2.8,i,-10.8,-0.4,-12.2
